Test results as given in PubChem BioAssay.
The source made the active and inactive calls.

What was measured:
[1] = small molecules captured by biotinylated probe aFSTL3 – biochemical, small-molecule microarray, fluorescence 635/667, stem cell growth factor project, primary screen (AID 1064); settings: higher = more signal;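 further: measures binding of the biotinylated anti-FSTL3 antibody to printed compounds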
[2] = binders from COS7 lysate, DM2A8 probe, primary screen, torsin A project, cell lysate, small-molecule microarray, fluorescence 635/667 (AID 1065); settings: higher = more signal, COS7 lysate expressing mutant human TOR1A
[3] = small molecules captured by biotinylated probe aFGF2 – biochemical, small-molecule microarray, fluorescence 635/667, stem cell growth factor project, primary screen (AID 1067); settings: higher = more signal;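 further: measures binding of biotinylated aFGF2 protein to printed compounds on slides; z-score merges feature fluorescence and signal-to-noise across triplicate slides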
[4] = small molecules captured by biotinylated probe aFGF10 – biochemical, small-molecule microarray, fluorescence 635/667, stem cell growth factor project, primary screen (AID 1071); settings: higher = more signal;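 further: score merges 667 nm spot intensity and signal to noise from triplicate slides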
[5] = biological target: Neurogenic locus notch homolog protein 2 (Homo sapiens) (UniProt Q04721); test: small molecules binding Notch2 protein – biochemical, small-molecule microarray, 635 nm fluorescence, stem cell growth factors, primary screen (AID 1073); settings: higher = more signal
[6] = biological target: Pro-neuregulin-1, membrane-bound isoform (Homo sapiens) (UniProt Q02297); test: small molecules binding neuregulin-1 protein – biochemical, small-molecule microarray, fluorescence 635/667, psychiatric disease protein project, primary screen (AID 1075); settings: NRG1 binding, 635 nm fluorescence, higher = more signal;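 further: score combines 667 nm spot fluorescence with signal to noise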
[7] = tested on: Neuregulin-1 EGF-like domain; test: small molecules binding NRG1 EGF domain – biochemical, small-molecule microarray, 635 nm fluorescence, primary screen (AID 1081); settings: higher = more signal;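 further: binding of the protein to compounds printed on small-molecule microarray slides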
[8] = FRG1 expression reporter modulators in myotubes – cell-based, C2C12 myotubes, firefly/Renilla luciferase, luminescence, FRG1 inhibition for FSHD, primary screen (AID 1084); settings: FRG1 promoter luciferase, higher = more signal, called active from +8 up or from −8 down
[9] = small molecules captured by biotinylated probe aFST – biochemical, small-molecule microarray, fluorescence 635/667, stem cell growth factor project, primary screen (AID 1086); settings: higher = more signal;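 further: score merges 667 nm fluorescence with signal-to-noise of each printed compound spot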
[10] = binders of probe aHhip on microarray, primary screen, stem cell growth factor project, biochemical, small-molecule microarray, fluorescence 635/667 (AID 1087); settings: higher = more signal;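 further: score merges spot fluorescence at 667nm with spot signal to noise ratio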
[11] = tested on: PRMT1 (protein arginine N-methyltransferase 1); test: small molecules binding arginine methyltransferase PRMT1 – biochemical, small-molecule microarray, 635 nm fluorescence, primary screen (AID 1088); settings: higher = more signal;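 further: binding of Prmt1 protein to compounds spotted on small-molecule microarray slides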
[12] = growth effects on S. cerevisiae YJM789 – YJM789 clinical isolate, OD600, 24 h, basal, primary screen (AID 1089); settings: higher = more signal, called active from +8 up or from −8 down;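 further: growth of clinical yeast isolate S. cerevisiae YJM 789 seeded 1000 cells per well; test concentration not given here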
[13] = S. pombe growth modifiers, basal conditions – strain 972, OD600, 24 h, no modulator, primary screen (AID 1090);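 further: basal condition with compound alone and no growth modifier present; test concentration not given here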; settings: S. pombe 972 growth, higher = more signal, called active from +8 up or from −8 down
[14] = budding yeast growth modifiers under rapamycin – strain BY4716, OD600, 96 h, primary screen (AID 1091); further: test concentration not given here; settings: S. cerevisiae BY4716 + rapamycin, higher = more signal, called active from +8 up or from −8 down
[15] = biological target: Torsin-1A-interacting protein 2 (Homo sapiens) (UniProt Q8NFQ8); test: small molecules binding lysate-expressed LULL1 – cell lysate, human LULL1 lysate, 635/667 nm fluorescence, primary screen (AID 1092); settings: small-molecule microarray, hLULL1 lysate binding, 635 nm fluorescence; higher = more signal;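 further: probe is lysate of COS7 cells overexpressing human LULL1; score merges per-feature 667 nm fluorescence with signal-to-noise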
[16] = optical density change of DRC41 E. coli – strain DRC41, OD650, 24 h, E. coli filamentation project, primary screen (AID 1093);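 further: MC1000 strain lacking acrAB efflux and sulA so SOS filamentation is blocked; test concentration not given here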; settings: E. coli DRC41 growth, higher = more signal, called active from +8 up or from −8 down
[17] = probe aLefty2 binding to arrayed compounds – biochemical, biotinylated probe, 635/667 nm fluorescence, primary screen (AID 1094); settings: small-molecule microarray, higher = more signal;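 further: score merges spot fluorescence near 667 nm with spot signal-to-noise ratio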
[18] = tested on: Noggin (protein binding on small-molecule microarray); test: small molecules binding Noggin protein – biochemical, 635/667 nm fluorescence, primary screen (AID 1095); settings: 635 nm fluorescence, higher = more signal;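 further: score merges 667 nm feature fluorescence with signal to noise over triplicate slides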
[19] = biological target: Neurogenic locus notch homolog protein 3 (Homo sapiens) (UniProt Q9UM47); test: small molecules binding NOTCH3 protein – biochemical, 635/667 nm fluorescence, primary screen (AID 1096); settings: small-molecule microarray, 635 nm fluorescence, higher = more signal
[20] = probe aEGFR binding to arrayed compounds – biochemical, biotinylated probe, 635/667 nm fluorescence, primary screen (AID 1097); settings: small-molecule microarray, higher = more signal;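 further: probe is a biotinylated anti-EGFR antibody binding compounds printed on slides; score combines fluorescence near 667 nm and signal to noise of each spot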

Neurogenic locus notch homolog protein 2 (Homo sapiens), sequence (Q04721 whole entry, looked up, canonical isoform): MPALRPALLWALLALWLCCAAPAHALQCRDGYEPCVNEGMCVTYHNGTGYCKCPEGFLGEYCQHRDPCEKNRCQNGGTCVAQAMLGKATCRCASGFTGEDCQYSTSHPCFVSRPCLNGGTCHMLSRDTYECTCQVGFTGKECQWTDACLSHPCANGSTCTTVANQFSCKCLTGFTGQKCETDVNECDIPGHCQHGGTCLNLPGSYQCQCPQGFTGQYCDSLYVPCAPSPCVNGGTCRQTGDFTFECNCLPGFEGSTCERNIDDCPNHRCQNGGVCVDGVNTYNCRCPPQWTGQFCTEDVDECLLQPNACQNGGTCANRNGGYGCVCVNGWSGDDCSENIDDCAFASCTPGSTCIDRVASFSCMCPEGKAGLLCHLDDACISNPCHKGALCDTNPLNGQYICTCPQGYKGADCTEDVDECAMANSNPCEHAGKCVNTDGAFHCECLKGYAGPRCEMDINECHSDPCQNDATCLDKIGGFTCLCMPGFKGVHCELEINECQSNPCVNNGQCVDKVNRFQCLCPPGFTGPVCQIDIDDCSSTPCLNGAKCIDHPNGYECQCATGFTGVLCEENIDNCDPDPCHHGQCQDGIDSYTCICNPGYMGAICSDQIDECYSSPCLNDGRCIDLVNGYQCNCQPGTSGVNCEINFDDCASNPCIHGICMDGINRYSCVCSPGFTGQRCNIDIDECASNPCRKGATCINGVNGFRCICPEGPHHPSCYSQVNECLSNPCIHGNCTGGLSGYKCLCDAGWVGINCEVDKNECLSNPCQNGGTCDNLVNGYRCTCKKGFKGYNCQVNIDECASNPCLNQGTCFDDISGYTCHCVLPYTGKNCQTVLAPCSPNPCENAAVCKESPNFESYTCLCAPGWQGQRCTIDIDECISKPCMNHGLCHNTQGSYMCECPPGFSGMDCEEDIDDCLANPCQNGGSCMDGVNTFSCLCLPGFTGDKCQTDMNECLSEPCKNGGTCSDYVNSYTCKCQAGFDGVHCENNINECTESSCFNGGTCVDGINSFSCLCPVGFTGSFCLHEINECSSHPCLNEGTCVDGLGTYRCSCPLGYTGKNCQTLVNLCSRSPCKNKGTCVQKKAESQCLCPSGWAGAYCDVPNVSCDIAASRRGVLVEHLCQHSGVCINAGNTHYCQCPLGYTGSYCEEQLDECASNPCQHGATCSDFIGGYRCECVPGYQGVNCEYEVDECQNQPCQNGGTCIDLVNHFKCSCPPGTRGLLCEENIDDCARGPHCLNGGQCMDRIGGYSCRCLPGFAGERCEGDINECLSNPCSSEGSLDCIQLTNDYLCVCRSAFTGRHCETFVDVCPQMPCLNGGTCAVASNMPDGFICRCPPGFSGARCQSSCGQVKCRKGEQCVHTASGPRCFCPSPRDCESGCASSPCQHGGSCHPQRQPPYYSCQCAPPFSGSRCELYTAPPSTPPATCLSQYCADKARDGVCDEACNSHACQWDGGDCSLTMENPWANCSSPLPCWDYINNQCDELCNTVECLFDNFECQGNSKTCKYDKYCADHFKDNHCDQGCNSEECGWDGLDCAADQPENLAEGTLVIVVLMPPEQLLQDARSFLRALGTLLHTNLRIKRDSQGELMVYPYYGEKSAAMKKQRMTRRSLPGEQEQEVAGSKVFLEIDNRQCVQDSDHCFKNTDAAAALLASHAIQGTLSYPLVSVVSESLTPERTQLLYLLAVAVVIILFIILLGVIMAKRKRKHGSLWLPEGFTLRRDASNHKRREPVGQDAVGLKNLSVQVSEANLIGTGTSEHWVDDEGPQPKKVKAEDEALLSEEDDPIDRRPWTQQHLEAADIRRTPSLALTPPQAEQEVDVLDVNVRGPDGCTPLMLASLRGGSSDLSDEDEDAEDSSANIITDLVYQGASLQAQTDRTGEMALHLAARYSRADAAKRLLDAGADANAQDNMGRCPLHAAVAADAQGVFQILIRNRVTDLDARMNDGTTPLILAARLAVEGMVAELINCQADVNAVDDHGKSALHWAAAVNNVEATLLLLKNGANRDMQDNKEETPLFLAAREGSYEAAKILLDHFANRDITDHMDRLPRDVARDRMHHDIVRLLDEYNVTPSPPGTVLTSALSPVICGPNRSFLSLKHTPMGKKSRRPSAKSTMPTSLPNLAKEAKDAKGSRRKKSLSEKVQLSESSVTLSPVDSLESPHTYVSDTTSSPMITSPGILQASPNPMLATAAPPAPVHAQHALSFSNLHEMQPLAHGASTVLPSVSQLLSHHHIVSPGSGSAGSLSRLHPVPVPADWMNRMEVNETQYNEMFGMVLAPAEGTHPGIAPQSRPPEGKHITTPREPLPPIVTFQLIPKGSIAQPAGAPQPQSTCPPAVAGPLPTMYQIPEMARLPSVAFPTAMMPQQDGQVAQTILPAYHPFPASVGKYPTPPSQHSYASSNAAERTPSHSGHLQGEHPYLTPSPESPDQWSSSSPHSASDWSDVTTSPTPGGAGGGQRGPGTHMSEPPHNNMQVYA
Pro-neuregulin-1, membrane-bound isoform (Homo sapiens), sequence (Q02297 whole entry, looked up, the tested form may be a part, canonical isoform): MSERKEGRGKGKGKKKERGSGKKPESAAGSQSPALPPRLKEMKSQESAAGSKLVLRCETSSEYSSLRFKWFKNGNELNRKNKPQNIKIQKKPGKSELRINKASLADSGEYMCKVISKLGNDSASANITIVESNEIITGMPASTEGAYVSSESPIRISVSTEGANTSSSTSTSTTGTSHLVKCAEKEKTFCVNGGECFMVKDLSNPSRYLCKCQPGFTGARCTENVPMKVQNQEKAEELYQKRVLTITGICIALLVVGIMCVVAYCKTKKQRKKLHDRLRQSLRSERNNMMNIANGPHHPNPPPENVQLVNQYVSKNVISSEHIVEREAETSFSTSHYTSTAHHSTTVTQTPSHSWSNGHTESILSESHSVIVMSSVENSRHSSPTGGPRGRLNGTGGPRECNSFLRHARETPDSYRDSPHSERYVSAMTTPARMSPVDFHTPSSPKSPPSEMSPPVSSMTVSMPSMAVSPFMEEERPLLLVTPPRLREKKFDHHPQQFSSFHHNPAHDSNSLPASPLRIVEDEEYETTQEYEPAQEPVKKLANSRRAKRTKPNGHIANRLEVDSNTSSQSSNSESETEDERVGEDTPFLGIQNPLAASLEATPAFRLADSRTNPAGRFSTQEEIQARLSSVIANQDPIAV
Torsin-1A-interacting protein 2 (Homo sapiens), sequence (Q8NFQ8 whole entry, looked up): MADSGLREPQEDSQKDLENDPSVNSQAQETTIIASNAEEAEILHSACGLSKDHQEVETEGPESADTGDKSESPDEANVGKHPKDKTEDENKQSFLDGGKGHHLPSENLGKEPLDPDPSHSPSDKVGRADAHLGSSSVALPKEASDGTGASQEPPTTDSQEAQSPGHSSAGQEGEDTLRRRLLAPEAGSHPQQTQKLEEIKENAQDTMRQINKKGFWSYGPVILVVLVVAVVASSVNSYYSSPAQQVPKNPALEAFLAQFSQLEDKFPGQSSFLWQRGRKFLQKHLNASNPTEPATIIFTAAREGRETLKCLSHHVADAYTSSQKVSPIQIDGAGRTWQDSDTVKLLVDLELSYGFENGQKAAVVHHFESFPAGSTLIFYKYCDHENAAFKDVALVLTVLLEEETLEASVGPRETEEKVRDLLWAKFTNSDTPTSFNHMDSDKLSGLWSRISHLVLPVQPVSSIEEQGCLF

## CCOC(=O)C[C@H]1[C@H](OC(=O)c2cc3ccccc3oc2=O)[C@@H](NC(=O)c2ccc3ccccc3c2)c2cc(OCCCO)ccc2N1C(=O)c1ccc2ccccc2n1
[1]
  composite z-score: -0.522
[2]
  composite z-score: 0.128
[3]
  composite z-score: -0.0336
[4]
  composite z-score: 1.11
[5]
  composite z-score: 1.09
[6]
  composite z-score: 0.384
[7]
  composite z-score: 1.03
[8]
  z-score: -0.881 (inactive)
[9]
  composite z-score: 0.518
[10]
  composite z-score: -0.0994
[11]
  composite z-score: 0.154
[12]
  z-score: -0.653 (inactive)
[13]
  z-score: -0.777 (inactive)
[14]
  z-score: -0.31 (inactive)
[15]
  composite z-score: 0.868
[16]
  z-score: 2.45 (inactive)
[17]
  composite z-score: -0.225
[18]
  composite z-score: 0.956
[19]
  composite z-score: 1.03
[20]
  composite z-score: 0.0768

## [N-]=[N+]=NCc1ccccc1C[C@]1(C(N)=O)N=C(c2ccc(OCCCO)cc2)O[C@H]1c1ccccc1CN=[N+]=[N-]
[1]
  composite z-score: 1.15
[2]
  composite z-score: 1.14
[3]
  composite z-score: 0.128
[4]
  composite z-score: 0.616
[5]
  composite z-score: 1.09
[6]
  composite z-score: 1.74
[7]
  composite z-score: 1
[8]
  z-score: -1.55 (inactive)
[9]
  composite z-score: 0.823
[10]
  composite z-score: -0.3
[11]
  composite z-score: 1.32
[12]
  z-score: -2.38 (inactive)
[13]
  z-score: -2.11 (inactive)
[14]
  z-score: -0.525 (inactive)
[15]
  composite z-score: 3
[16]
  z-score: -0.0236 (inactive)
[17]
  composite z-score: 0.544
[18]
  composite z-score: 0.0263
[19]
  composite z-score: 0.904
[20]
  composite z-score: 0.145

## CN1CCC(CCCO)=CC1C1CC1 (stereo not given)
[1]
  composite z-score: -0.389
[2]
  composite z-score: 1.39
[3]
  composite z-score: -0.199
[4]
  composite z-score: -0.856
[5]
  composite z-score: -1.13
[6]
  composite z-score: -0.345
[7]
  composite z-score: 0.743
[8]
  z-score: -0.901 (inactive)
[9]
  composite z-score: -0.287
[10]
  composite z-score: -0.251
[11]
  composite z-score: 0.608
[12]
  z-score: -0.477 (inactive)
[13]
  z-score: -0.851 (inactive)
[14]
  z-score: -0.761 (inactive)
[15]
  composite z-score: -0.463
[16]
  z-score: 1.08 (inactive)
[17]
  composite z-score: -0.308
[18]
  composite z-score: 0.724
[19]
  composite z-score: 0.0618
[20]
  composite z-score: -0.104

## Cc1ccc(S(=O)(=O)N2[C@@H](c3ccccc3)C(C(=O)O)=CC[C@H]2c2ccccc2)cc1
[1]
  composite z-score: -0.0332
[2]
  composite z-score: -0.0906
[3]
  composite z-score: -0.0502
[4]
  composite z-score: 0.693
[5]
  composite z-score: 1.44
[6]
  composite z-score: 1.06
[7]
  composite z-score: 1.38
[8]
  z-score: -2.89 (inactive)
[9]
  composite z-score: 0.273
[10]
  composite z-score: 0.0854
[11]
  composite z-score: -0.116
[12]
  z-score: -0.12 (inactive)
[13]
  z-score: -0.422 (inactive)
[14]
  z-score: 0.0034 (inactive)
[15]
  composite z-score: 3.4
[16]
  z-score: -1.76 (inactive)
[17]
  composite z-score: -0.0096
[18]
  composite z-score: -0.208
[19]
  composite z-score: 0.622
[20]
  composite z-score: 0.0731

## CO[C@H]1COC(=O)[C@H](Cc2ccccc2)NC(=O)CC=C[C@@H](C)[C@H](OC)COC(=O)CC=C[C@@H]1C
[1]
  composite z-score: -0.453
[2]
  composite z-score: 0.421
[3]
  composite z-score: -0.0643
[4]
  composite z-score: 0.324
[5]
  composite z-score: -0.156
[6]
  composite z-score: 0.131
[7]
  composite z-score: 0.316
[8]
  z-score: -0.244 (inactive)
[9]
  composite z-score: 0.244
[10]
  composite z-score: -0.504
[11]
  composite z-score: -0.141
[12]
  z-score: -0.39 (inactive)
[13]
  z-score: -1.44 (inactive)
[14]
  z-score: -0.617 (inactive)
[15]
  composite z-score: 0.239
[16]
  z-score: 0.296 (inactive)
[17]
  composite z-score: -0.152
[18]
  composite z-score: 0.344
[19]
  composite z-score: 0.717
[20]
  composite z-score: 0.0875

## CCC1=C2CN(Cc3ccccc3Br)[C@@H]([C@@H](O)Cc3ccccc3)C2C=CCC1 (stereo not given in full)
[1]
  composite z-score: -0.525
[2]
  composite z-score: -0.12
[3]
  composite z-score: -0.0858
[4]
  composite z-score: 0.528
[5]
  composite z-score: 0.814
[6]
  composite z-score: 0.421
[7]
  composite z-score: 0.817
[8]
  z-score: -1.83 (inactive)
[9]
  composite z-score: 0.788
[10]
  composite z-score: 0.0881
[11]
  composite z-score: 1.24
[12]
  z-score: -0.828 (inactive)
[13]
  z-score: -5.56 (inactive)
[14]
  z-score: -1.13 (inactive)
[15]
  composite z-score: 2.11
[16]
  z-score: 0.777 (inactive)
[17]
  composite z-score: -0.125
[18]
  composite z-score: 0.515
[19]
  composite z-score: 1.05
[20]
  composite z-score: -0.0981

## COC(=O)Cn1c(C(=O)N2CCCC2)cc2c1C[C@H]1CN(C(=O)c3ccccc3)[C@@](Cc3ccccc3)(C(=O)OC)[C@@H]21
[1]
  composite z-score: 0.0841
[2]
  composite z-score: -0.0841
[3]
  composite z-score: 0.0915
[4]
  composite z-score: 0.381
[5]
  composite z-score: 1.56
[6]
  composite z-score: 1.96
[7]
  composite z-score: 1.17
[8]
  z-score: 1.07 (inactive)
[9]
  composite z-score: 0.76
[10]
  composite z-score: -0.119
[11]
  composite z-score: -0.257
[12]
  z-score: 0.316 (inactive)
[13]
  z-score: 1.23 (inactive)
[14]
  z-score: 0.651 (inactive)
[15]
  composite z-score: 2.52
[16]
  z-score: 0.214 (inactive)
[17]
  composite z-score: 0.302
[18]
  composite z-score: -0.455
[19]
  composite z-score: 0.74
[20]
  composite z-score: 0.168

## CSCC[C@@H]1NC(=O)CC=C[C@@H](C)COC(=O)[C@H](CCSC)NC(=O)CC=C[C@@H](C)COC1=O
[1]
  composite z-score: -0.678
[2]
  composite z-score: 1.31
[3]
  composite z-score: -0.127
[4]
  composite z-score: 0.0086
[5]
  composite z-score: -0.121
[6]
  composite z-score: -0.283
[7]
  composite z-score: -0.26
[8]
  z-score: -0.889 (inactive)
[9]
  composite z-score: -0.15
[10]
  composite z-score: 0.0578
[11]
  composite z-score: -0.153
[12]
  z-score: -0.981 (inactive)
[13]
  z-score: -1.12 (inactive)
[14]
  z-score: -1.03 (inactive)
[15]
  composite z-score: -0.452
[16]
  z-score: -0.566 (inactive)
[17]
  composite z-score: -0.137
[18]
  composite z-score: 0.877
[19]
  composite z-score: -0.35
[20]
  composite z-score: -0.128

## CN(C)CCCC[C@@H]1NC(=O)[C@@H]2C[C@H](C(=O)O)[C@H](c3ccc(O)cc3)N2C1=O
[1]
  composite z-score: 0.491
[2]
  composite z-score: 0.738
[3]
  composite z-score: -0.128
[4]
  composite z-score: 0.217
[5]
  composite z-score: -0.0401
[6]
  composite z-score: 0.237
[7]
  composite z-score: 1.28
[8]
  z-score: 1.7 (inactive)
[9]
  composite z-score: 0.212
[10]
  composite z-score: -0.279
[11]
  composite z-score: 1.41
[12]
  z-score: -0.937 (inactive)
[13]
  z-score: -1.04 (inactive)
[14]
  z-score: -0.587 (inactive)
[15]
  composite z-score: 0.728
[16]
  z-score: 2.71 (inactive)
[17]
  composite z-score: -0.153
[18]
  composite z-score: 1.01
[19]
  composite z-score: 0.385
[20]
  composite z-score: -0.0605

## O=C/C=C/c1ccccc1Cl
[1]
  composite z-score: 0.206
[2]
  composite z-score: -0.0907
[3]
  composite z-score: -0.093
[4]
  composite z-score: -0.0502
[5]
  composite z-score: -0.221
[6]
  composite z-score: 1.05
[7]
  composite z-score: -0.118
[8]
  z-score: 1.58 (inactive)
[9]
  composite z-score: 0.224
[10]
  composite z-score: 0.171
[11]
  composite z-score: -0.284
[12]
  z-score: 1.68 (inactive)
[13]
  z-score: -11 (active)
[14]
  z-score: -0.6 (inactive)
[15]
  composite z-score: 0.54
[16]
  z-score: 0.0791 (inactive)
[17]
  composite z-score: -0.0336
[18]
  composite z-score: -0.479
[19]
  composite z-score: -0.709
[20]
  composite z-score: -0.18
